A structure can be active in one record and inactive in another. Active and inactive are the calls of the source. How the source made its calls: active means hit-call score of the fitted dose curve at least 0.9, where 1 is the maximum; inactive means score below 0.9.

A short description of assay [1]: CEETOX_H295R_ESTRONE: CeeTox H295R High-throughput Steroidogenesis Assay for Estrone (AID 2283441). Particulars: actives raise or lower the signal. The method, boiled down: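 Estrone secreted into medium quantified by LC-MS/MS after dansyl chloride derivatization, following 48 h chemical exposure (0.1% DMSO final) of forskolin-prestimulated (10 uM, 48 h) H295R cells; gain or loss fitted against DMSO; MTT viability in same wells.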

Assay [2] is described as follows: CEETOX_H295R_PROG: CeeTox H295R High-throughput Steroidogenesis Assay for Progesterone (PROG) (AID 2283442).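 On AC50: human H295R adrenal cells primed with 10 µM forskolin before dosing.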 As to conditions: actives raise or lower the signal. The method, boiled down: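 H295R adrenal cells prestimulated 48 h with 10 uM forskolin, then exposed 48 h to test chemical in 0.1% DMSO. Progesterone in medium quantified by HPLC-MS/MS after MTBE extraction; viability checked by MTT in same wells.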

Read-out in assay [3]: Fatty acid synthase (Homo sapiens) (UniProt P49327)
The assay is described as follows: LTEA_HepaRG_FASN: Life Technologies and Expression Analysis (LTEA) Assay for Fatty Acid Synthase (FASN) using HepaRG (AID 2283448). As to conditions: mRNA level, 48 h; actives raise or lower the signal. In outline:
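Cells were plated, cultured 48 h, switched to serum-free induction medium, then dosed in duplicate (max 100 uM, half-log dilutions, 0.5% DMSO) for 48 h. RNA was then isolated and FASN quantified by qRT-PCR.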

Read-out in assay [4]: Cyclin D2 (CCND2), CCND2 (gene 894)
The assay is described as follows: LTEA_HepaRG_CCND2: Life Technologies and Expression Analysis (LTEA) Assay for Cyclin D2 (CCND2) using HepaRG (AID 2283449). As to conditions: mRNA level, 48 h; actives raise or lower the signal. In outline:
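CCND2 transcript levels, quantified by qRT-PCR and normalised to three housekeeping genes, were fitted bidirectionally against 0.5% DMSO. HepaRG cultures were dosed 48 h in duplicate with an 8-point half-log series up to 100 uM.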

Read-out in assay [5]: Cyclin Dependent Kinase Inhibitor 1A (CDKN1A), CDKN1A (gene 1026)
The assay is described as follows: LTEA_HepaRG_CDKN1A: Life Technologies and Expression Analysis (LTEA) Assay for Cyclin Dependent Kinase Inhibitor 1A (CDKN1A) using HepaRG (AID 2283450). As to conditions: mRNA level, 48 h; actives raise or lower the signal. The method, boiled down:
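Differentiated HepaRG cells in serum-free induction medium, exposed 48 h in duplicate to eight half-log concentrations up to 100 uM in 0.5% DMSO. mRNA measured by TaqMan qRT-PCR, normalized to ACTB, GAPDH, POLR2A; bidirectional fit versus DMSO.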

Read-out in assay [6]: Cyclin D1 (CCND1), CCND1 (gene 595)
The assay is described as follows: LTEA_HepaRG_CCND1: Life Technologies and Expression Analysis (LTEA) Assay for Cyclin D1 (CCND1) using HepaRG (AID 2283451).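 On AC50: TaqMan qRT-PCR transcript level normalised to ACTB GAPDH and POLR2A housekeeping genes.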 Particulars: mRNA level, 48 h; actives raise or lower the signal. In outline:
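Differentiated HepaRG cells exposed 48 h in serum-free induction medium to eight half-log concentrations from 100 uM top, 0.5% DMSO, duplicates. CCND1 mRNA measured by Fluidigm TaqMan qRT-PCR, normalised to ACTB, GAPDH, POLR2A; bidirectional fit.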

Read-out in assay [7]: catalase (CAT), CAT (gene 847)
The assay is described as follows: LTEA_HepaRG_CAT: Life Technologies and Expression Analysis (LTEA) Assay for catalase (CAT) using HepaRG (AID 2283452). As to conditions: mRNA level, 48 h; actives raise or lower the signal. In outline:
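Expression of CAT was quantified by TaqMan qRT-PCR with ACTB/GAPDH/POLR2A normalization after 48 h chemical exposure of HepaRG. Eight-point half-log series, top 100 uM, in 0.5% DMSO; gain or loss fitted against vehicle.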

Read-out in assay [8]: flavin-containing dimethylaniline monooxygenases 3 (FMO3), FMO3 (gene 2328)
The assay is described as follows: LTEA_HepaRG_FMO3: Life Technologies and Expression Analysis (LTEA) Assay for flavin-containing dimethylaniline monooxygenases 3 (FMO3) using HepaRG (AID 2283453). Particulars: mRNA level, 48 h; actives raise or lower the signal. In outline: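 FMO3 transcript quantified by TaqMan qRT-PCR against three housekeeping genes after 48 h chemical exposure of HepaRG cells. Eight-point half-log series, top 100 uM, 0.5% DMSO vehicle; phenobarbital 1mM induction control; up- or down-regulation fitted.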

Read-out in assay [9]: CFLAR gene, CFLAR (gene 8837)
The assay is described as follows: LTEA_HepaRG_CFLAR: Life Technologies and Expression Analysis (LTEA) Assay for CFLAR gene using HepaRG (AID 2283455). Particulars: mRNA level, 48 h; actives raise or lower the signal. In outline: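 Transcript level by qRT-PCR (normalized to ACTB, GAPDH and POLR2A) after 48 h chemical exposure of HepaRG cells, top concentration 100 uM with half-log steps, 0.5% DMSO vehicle, duplicates; fitted bidirectionally against DMSO baseline.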

Read-out in assay [10]: Forkhead box O1 (FOXO1), FOXO1 (gene 2308)
The assay is described as follows: LTEA_HepaRG_FOXO1: Life Technologies and Expression Analysis (LTEA) Assay for Forkhead box O1 (FOXO1) using HepaRG (AID 2283456). Particulars: mRNA level, 48 h; actives raise or lower the signal. In outline:
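FOXO1 transcript quantified by qRT-PCR after 48 h chemical exposure (top 100 uM, half-log steps, 0.5% DMSO) of HepaRG cells, housekeeping-normalized (ACTB/GAPDH/POLR2A). Changes fitted in both directions relative to vehicle.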

Read-out in assay [11]: growth arrest and DNA damage 45 (GADD45A), GADD45A (gene 1647)
The assay is described as follows: LTEA_HepaRG_GADD45A: Life Technologies and Expression Analysis (LTEA) Assay for growth arrest and DNA damage 45 (GADD45A) using HepaRG (AID 2283458). Particulars: mRNA level, 48 h; actives raise or lower the signal. The method, boiled down:
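Transcript induction or loss, quantified by TaqMan qRT-PCR against three housekeeping genes, is the read-out. HepaRG cells received chemicals for 48 h across eight half-log concentrations from 100 uM in 0.5% DMSO; gain and loss fitted relative to DMSO.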

Read-out in assay [12]: Forkhead box O3 (FOXO3), FOXO3 (gene 2309)
The assay is described as follows: LTEA_HepaRG_FOXO3: Life Technologies and Expression Analysis (LTEA) Assay for Forkhead box O3 (FOXO3) using HepaRG (AID 2283459). Particulars: mRNA level, 48 h; actives raise or lower the signal. The method, boiled down:
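FOXO3 transcript measured by qRT-PCR (normalized to ACTB, GAPDH, POLR2A) after 48 h exposure of HepaRG cells in serum-free induction medium. Duplicates, eight half-log concentrations up to 100 uM, 0.5% DMSO; gain or loss fitted against DMSO.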

Read-out in assay [13]: ABC Transporter (ABCB1), ABCB1 (gene 5243)
The assay is described as follows: LTEA_HepaRG_ABCB1: Life Technologies and Expression Analysis (LTEA) Assay for ABC Transporter (ABCB1) using HepaRG (AID 2283460). Particulars: mRNA level, 48 h; actives raise or lower the signal. In outline:
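ABCB1 transcript level measured by TaqMan qRT-PCR against three housekeeping genes after 48 h chemical exposure of differentiated HepaRG cells. Top concentration 100 uM, half-log steps, eight points, 0.5% DMSO vehicle; bidirectional fit relative to DMSO.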

Read-out in assay [14]: growth arrest and DNA damage 45 (GADD45B), GADD45B (gene 4616)
The assay is described as follows: LTEA_HepaRG_GADD45B: Life Technologies and Expression Analysis (LTEA) Assay for growth arrest and DNA damage 45 (GADD45B) using HepaRG (AID 2283461). As to conditions: mRNA level, 48 h; actives raise or lower the signal. In outline: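 Differentiated human HepaRG cells in serum-free induction medium exposed 48 h in duplicate to eight concentrations, top 100 uM, half-log steps, 0.5% DMSO. GADD45B mRNA by TaqMan qRT-PCR, normalized to ACTB, GAPDH, POLR2A; bidirectional fit versus DMSO.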

Read-out in assay [15]: ABC Transporter (ABCB11), ABCB11 (gene 8647)
The assay is described as follows: LTEA_HepaRG_ABCB11: Life Technologies and Expression Analysis (LTEA) Assay for ABC Transporter (ABCB11) using HepaRG (AID 2283463). Particulars: mRNA level, 48 h; actives raise or lower the signal. In outline: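 ABCB11 transcript levels quantified by TaqMan qRT-PCR against three housekeeping genes after 48 h chemical exposure of HepaRG cultures. Concentrations up to 100 uM in half-log steps, 0.5% DMSO vehicle; both induction and suppression scored.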

Read-out in assay [16]: Broad substrate specificity ATP-binding cassette transporter ABCG2 (Homo sapiens) (UniProt Q9UNQ0)
The assay is described as follows: LTEA_HepaRG_ABCG2: Life Technologies and Expression Analysis (LTEA) Assay for ABC Transporter (ABCG2) using HepaRG (AID 2283465). As to conditions: mRNA level, 48 h; actives raise or lower the signal. In outline:
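ABCG2 transcript was quantified by TaqMan qRT-PCR against three housekeeping genes in HepaRG cells. Cells were treated in duplicate for 48 h across an 8-point half-log series up to 100 uM, with 0.5% DMSO vehicle. Gain or loss versus DMSO was fit.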

Read-out in assay [17]: ATP-citrate lyase (ACLY), ACLY (gene 47)
The assay is described as follows: LTEA_HepaRG_ACLY: Life Technologies and Expression Analysis (LTEA) Assay for ATP-citrate lyase (ACLY) using HepaRG (AID 2283466). As to conditions: mRNA level, 48 h; actives raise or lower the signal. The method, boiled down: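 ACLY mRNA quantified by qRT-PCR on Fluidigm arrays against three housekeeping genes, after 48 h chemical treatment of HepaRG cells (top concentration 100 uM, half-log steps, 0.5% DMSO vehicle). Up- or down-regulation fitted relative to DMSO.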

Read-out in assay [18]: Peroxisomal acyl-coenzyme A oxidase 1 (ACOX1) gene, ACOX1 (gene 51)
The assay is described as follows: LTEA_HepaRG_ACOX1: Life Technologies and Expression Analysis (LTEA) Assay for Peroxisomal acyl-coenzyme A oxidase 1 (ACOX1) gene using HepaRG (AID 2283467). Particulars: mRNA level, 48 h; actives raise or lower the signal. In outline: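 ACOX1 transcript levels were quantified by TaqMan qRT-PCR against three housekeeping genes after 48 h chemical exposure of differentiated human HepaRG cells. Exposure used eight half-log steps topping at 100 uM, 0.5% DMSO vehicle, in duplicate. Bidirectional curve fits were made relative to DMSO.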

Read-out in assay [19]: Alkaline Phosphatase, Placental (ALPP) gene, ALPP (gene 250)
The assay is described as follows: LTEA_HepaRG_ALPP: Life Technologies and Expression Analysis (LTEA) Assay for Alkaline Phosphatase, Placental (ALPP) gene using HepaRG (AID 2283468). As to conditions: mRNA level, 48 h; actives raise or lower the signal. In outline: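 HepaRG cells plated 48 h, then exposed in duplicate for 48 h in serum-free induction medium to 8-point half-log series from 100 uM in 0.5% DMSO. ALPP mRNA by TaqMan qRT-PCR, normalized to ACTB/GAPDH/POLR2A; bidirectional fit versus DMSO.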

Fatty acid synthase (Homo sapiens), sequence (P49327 whole entry, looked up): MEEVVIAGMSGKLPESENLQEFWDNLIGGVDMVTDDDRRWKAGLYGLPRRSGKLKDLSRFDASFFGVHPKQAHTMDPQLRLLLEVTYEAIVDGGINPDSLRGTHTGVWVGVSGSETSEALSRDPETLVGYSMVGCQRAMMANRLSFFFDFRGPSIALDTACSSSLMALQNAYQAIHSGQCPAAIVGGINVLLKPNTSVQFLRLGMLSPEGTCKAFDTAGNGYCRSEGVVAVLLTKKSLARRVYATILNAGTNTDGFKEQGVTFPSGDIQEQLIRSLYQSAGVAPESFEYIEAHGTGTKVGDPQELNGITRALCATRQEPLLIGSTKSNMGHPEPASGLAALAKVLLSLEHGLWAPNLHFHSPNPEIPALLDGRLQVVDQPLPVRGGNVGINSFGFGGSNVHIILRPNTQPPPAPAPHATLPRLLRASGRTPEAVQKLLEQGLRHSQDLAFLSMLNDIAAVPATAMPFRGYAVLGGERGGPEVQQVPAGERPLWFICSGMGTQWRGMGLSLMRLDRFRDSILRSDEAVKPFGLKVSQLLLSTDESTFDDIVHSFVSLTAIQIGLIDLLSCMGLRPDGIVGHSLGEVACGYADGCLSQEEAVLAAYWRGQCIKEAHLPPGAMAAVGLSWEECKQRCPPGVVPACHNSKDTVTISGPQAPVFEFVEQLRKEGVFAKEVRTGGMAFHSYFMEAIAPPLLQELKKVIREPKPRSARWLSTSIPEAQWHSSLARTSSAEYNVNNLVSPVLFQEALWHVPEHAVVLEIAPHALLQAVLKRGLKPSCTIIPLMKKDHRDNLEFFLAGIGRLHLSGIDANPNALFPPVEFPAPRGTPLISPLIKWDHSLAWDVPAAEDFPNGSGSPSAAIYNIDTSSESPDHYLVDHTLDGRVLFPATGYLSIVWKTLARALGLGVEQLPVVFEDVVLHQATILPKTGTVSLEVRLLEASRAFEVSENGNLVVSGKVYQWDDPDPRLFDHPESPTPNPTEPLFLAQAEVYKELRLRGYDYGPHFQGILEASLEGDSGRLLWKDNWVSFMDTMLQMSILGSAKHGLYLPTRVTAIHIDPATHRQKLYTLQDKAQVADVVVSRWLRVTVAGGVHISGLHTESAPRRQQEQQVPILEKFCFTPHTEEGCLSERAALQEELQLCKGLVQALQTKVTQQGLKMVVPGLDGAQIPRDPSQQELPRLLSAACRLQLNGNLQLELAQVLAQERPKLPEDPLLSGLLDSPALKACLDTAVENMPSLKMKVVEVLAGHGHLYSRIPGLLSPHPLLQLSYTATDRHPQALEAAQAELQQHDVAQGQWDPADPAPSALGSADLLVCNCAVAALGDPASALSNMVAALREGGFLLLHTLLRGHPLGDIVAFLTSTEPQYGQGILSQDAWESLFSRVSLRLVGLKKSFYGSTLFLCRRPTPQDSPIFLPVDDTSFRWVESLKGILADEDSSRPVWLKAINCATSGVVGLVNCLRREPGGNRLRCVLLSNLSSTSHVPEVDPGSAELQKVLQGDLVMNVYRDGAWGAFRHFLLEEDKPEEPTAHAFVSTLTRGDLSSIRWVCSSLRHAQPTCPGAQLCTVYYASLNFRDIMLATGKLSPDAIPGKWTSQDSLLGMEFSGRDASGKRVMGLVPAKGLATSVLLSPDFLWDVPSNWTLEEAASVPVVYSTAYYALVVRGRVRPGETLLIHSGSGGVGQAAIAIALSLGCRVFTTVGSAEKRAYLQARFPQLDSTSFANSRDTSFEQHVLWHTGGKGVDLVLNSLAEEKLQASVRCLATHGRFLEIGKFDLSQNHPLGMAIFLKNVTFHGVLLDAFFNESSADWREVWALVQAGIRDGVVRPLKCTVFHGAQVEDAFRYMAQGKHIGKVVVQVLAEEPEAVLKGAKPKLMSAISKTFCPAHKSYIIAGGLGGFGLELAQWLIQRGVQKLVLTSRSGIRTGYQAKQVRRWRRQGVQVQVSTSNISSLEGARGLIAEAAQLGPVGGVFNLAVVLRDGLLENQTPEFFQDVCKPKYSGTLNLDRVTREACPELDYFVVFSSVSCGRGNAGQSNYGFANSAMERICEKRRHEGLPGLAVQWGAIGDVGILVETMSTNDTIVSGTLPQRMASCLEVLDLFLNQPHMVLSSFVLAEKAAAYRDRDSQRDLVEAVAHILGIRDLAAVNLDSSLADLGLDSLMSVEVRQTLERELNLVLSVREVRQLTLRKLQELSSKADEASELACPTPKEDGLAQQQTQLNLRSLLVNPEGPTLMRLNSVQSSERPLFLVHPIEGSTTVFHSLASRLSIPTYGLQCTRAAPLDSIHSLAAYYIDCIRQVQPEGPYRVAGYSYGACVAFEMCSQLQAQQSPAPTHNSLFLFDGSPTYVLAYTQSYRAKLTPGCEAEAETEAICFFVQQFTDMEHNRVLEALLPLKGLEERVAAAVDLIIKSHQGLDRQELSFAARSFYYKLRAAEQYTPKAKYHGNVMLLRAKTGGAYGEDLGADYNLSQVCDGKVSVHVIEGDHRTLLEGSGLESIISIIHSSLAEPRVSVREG
Broad substrate specificity ATP-binding cassette transporter ABCG2 (Homo sapiens), sequence (Q9UNQ0 whole entry, looked up): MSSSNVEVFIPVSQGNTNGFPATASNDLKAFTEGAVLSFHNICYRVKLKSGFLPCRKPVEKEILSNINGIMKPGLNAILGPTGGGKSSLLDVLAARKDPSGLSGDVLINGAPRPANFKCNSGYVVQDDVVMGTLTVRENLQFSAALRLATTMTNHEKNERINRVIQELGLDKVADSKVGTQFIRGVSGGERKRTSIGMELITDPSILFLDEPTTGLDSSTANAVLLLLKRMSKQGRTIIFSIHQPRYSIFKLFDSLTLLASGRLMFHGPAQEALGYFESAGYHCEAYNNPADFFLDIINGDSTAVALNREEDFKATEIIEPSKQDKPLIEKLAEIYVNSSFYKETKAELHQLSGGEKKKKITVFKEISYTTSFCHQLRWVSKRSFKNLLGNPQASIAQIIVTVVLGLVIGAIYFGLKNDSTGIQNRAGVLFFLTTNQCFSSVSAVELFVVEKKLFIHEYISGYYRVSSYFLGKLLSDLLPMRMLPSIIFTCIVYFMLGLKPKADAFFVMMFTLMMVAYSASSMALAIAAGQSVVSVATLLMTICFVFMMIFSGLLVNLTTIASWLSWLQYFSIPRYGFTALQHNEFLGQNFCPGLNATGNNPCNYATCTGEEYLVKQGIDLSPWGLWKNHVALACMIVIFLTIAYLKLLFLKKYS

Take `C(=NC1CCCCC1)=NC1CCCCC1`: the compound was called inactive in [1] and in assay [2].
What is called AC50 is the midpoint of the concentration-response curve, whichever way the signal moves. With `O=C(O)C(Cl)(Cl)Cl`, the result in assay [3], in assay [4], in assay [5], in assay [6], in assay [7] and in assay [8] was inactive. The compound was classed as inactive in assay [9], in [10], in assay [11], in [12], in [13] and in assay [14]. Also, the compound was classed as inactive in assay [15], in assay [16], in [17], in [18] and in [19]. Also, the AC50 in [7] was 0.207 µM (active).
Regarding `C1CCC(NC2CCCCC2)CC1`, in [2], the AC50 was 12.7 µM (active).
In the case of `CC(C)OC(=O)Nc1ccccc1`, the call in assay [2] was inactive.
On to `COc1cc(-c2ccc(N)c(OC)c2)ccc1N`, for which the AC50 in assay [2] is 35.4 µM (active); in assay [3], 55.6 µM (active); in assay [6], 32.7 µM (active); in assay [8], 72.6 µM (active); in assay [13], 50 µM (active); in assay [14], 50 µM (active). The AC50 is 71.5 µM (active) in [15] and 25 µM (active) in [16]. Besides, the result in assay [2], in assay [3], in [4], in assay [5], in [6] and in assay [7] was inactive. Also, the compound was classed as inactive in assay [8], in [9], in assay [10], in assay [11], in assay [12] and in assay [13]. The outcome in assay [14], in [15], in assay [16], in assay [17], in assay [18] and in assay [19] was inactive.

For the origin of these results see PubChem BioAssay (EPA / NIEHS).
